# From PMC4336329 (PLoS ONE, 2015)
# Hit rate of the full screen: of about 310,000 compounds, about 14,000 (4.5%) showed an effect of 50% or more. Effects have a minus sign here. This is one part of a sample in which strong results are shown more often than they occur.
# Molecular target: human ether-à-go-go-related gene (hERG) potassium channel (human, UniProt Q12809)
# Experiment: primary screen, population patch clamp on CHO cells stably expressing hERG; higher = less effect of the substance
# 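Note: peak tail current of the secondary pulse compared with the same well before compound.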
# Chain of human ether-à-go-go-related gene (hERG) potassium channel (Q12809 whole entry, looked up): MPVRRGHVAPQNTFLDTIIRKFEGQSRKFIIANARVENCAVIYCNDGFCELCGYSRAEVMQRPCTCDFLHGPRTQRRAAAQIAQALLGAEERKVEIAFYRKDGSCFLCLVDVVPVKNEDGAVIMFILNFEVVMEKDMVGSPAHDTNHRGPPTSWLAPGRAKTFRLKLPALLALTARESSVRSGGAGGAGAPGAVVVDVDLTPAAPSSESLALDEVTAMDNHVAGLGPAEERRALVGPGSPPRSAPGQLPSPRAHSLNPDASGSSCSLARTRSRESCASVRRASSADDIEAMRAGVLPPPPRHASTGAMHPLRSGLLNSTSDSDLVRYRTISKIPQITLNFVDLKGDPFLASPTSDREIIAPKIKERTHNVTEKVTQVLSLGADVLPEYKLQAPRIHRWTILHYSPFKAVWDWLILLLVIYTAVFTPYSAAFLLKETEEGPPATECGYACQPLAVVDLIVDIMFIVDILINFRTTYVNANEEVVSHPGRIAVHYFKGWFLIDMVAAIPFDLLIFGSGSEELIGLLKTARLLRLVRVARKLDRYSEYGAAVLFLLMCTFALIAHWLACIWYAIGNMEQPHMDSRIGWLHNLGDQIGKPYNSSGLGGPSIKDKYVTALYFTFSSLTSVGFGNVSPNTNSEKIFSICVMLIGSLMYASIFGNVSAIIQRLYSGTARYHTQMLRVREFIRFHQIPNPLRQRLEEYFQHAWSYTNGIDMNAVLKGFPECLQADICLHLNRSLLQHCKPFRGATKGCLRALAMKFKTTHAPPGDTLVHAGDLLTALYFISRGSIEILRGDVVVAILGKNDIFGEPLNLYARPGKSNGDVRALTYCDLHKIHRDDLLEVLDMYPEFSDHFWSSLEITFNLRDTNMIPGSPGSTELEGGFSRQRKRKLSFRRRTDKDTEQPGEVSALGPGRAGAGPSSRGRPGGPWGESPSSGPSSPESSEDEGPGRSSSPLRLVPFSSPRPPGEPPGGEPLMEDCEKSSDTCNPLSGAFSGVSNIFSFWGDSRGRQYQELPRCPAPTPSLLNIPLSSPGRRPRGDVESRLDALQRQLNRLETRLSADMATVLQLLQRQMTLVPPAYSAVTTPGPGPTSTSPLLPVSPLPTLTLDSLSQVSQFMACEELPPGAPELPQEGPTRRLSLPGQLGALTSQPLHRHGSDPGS
row,SMILES,"hERG current change (%, negative = inhibition) at 10uM [%]"
1,Nc1nc2c(c(=O)[nH]1)CN(Cc1ccccc1)CC2,7.8
2,C=CCn1c(=N)c(C(=O)OCC)cc2c(=O)n3cccc(C)c3nc21,-72.9
3,COc1ccc(/C=C(/NC(=O)c2ccco2)C(=O)NCCc2ccccc2)cc1,-52.6
4,COc1ccc(CCNC(=O)Cc2cccc(C(F)(F)F)c2)cc1OC,5.75
5,Cc1ccc(-c2nc(C#N)c(N3CCC(C)CC3)o2)cc1,17.5
6,O=Cc1sc(Nc2ccccc2)nc1Cl,-13.1
7,CCCCc1nc2ccccc2n1CC(=O)NN,16.3
8,Cc1ccsc1C(=O)C1CCCN(Cc2cn(C)nc2-c2ccccc2)C1 (stereo not drawn),-32.1
9,CCn1c(=O)c(C(=O)CN2CCN(Cc3ccc4c(c3)OCO4)CC2)c(N)n(Cc2ccccc2)c1=O,-72
10,CCc1nnc(NC(=O)CCC(=O)NC2CC2)s1,-50.5
11,CCOc1ccc(C(=O)NCC(=O)Nc2ncccc2C)cc1OCC,18
12,O=c1c2ccccc2[nH]c(=S)n1CCCN1CCN(c2ccccc2F)CC1,-2.57
13,O=C(NCc1ccco1)c1cc2ccccc2o1,11.8
14,Cc1ccc2c(c1)C1CN(C)CCC1N2C(=O)COc1ccc(N(C)C(=O)C(C)(C)C)cc1 (stereo not drawn),-9.48
15,NC(=O)c1ccc(NC(=O)CNCc2ccccc2Cl)cc1,8.82
16,CN1CC(=O)N(CC(=O)Nc2ccc(SC(F)F)cc2)C1=O,-23.5
17,COCC1CCCCN1C(=O)C1CCN(c2nc(-c3ccccc3)nc3c2CCC3)CC1 (stereo not drawn),-29.2
18,Cc1cccc(-n2nnc3c(=O)n(Cc4ccccn4)cnc32)c1,-7.65
19,CCOc1ccc(OCCC(=O)Nc2ccc3c(c2)OCO3)cc1,10.2
20,COc1ccccc1CCNC(=O)C(C)n1nc(C)c2c(C)n(-c3ccccc3)nc2c1=O (stereo not drawn),-12.3
21,Br.N=c1n(CC(=O)O)c2ccccc2n1Cc1ccccc1Cl,0.122

row,SMILES,"hERG current change (%, negative = inhibition) at 10uM [%]"
1,Cc1ccc(OCC(=O)NCCNC(=O)COc2ccc(C)cc2)cc1,9.34
2,Cc1onc(-c2ccccc2Cl)c1C(=O)Oc1cc(N)n(S(=O)(=O)c2ccc(F)cc2)n1,-3.48
3,Cc1[nH]c2ccccc2c1CN1CCC(Cc2ccccc2)CC1.O=C(O)C(=O)O,-67.4
4,CC(=O)N1C2CCCCC2S[C@H]2CCCCC21 (stereo partly drawn),18.9
5,O=C(Nc1ccc(OC(F)(F)F)cc1)c1ccc(S(=O)(=O)N2CCOCC2)o1,-53.7
6,CC1(C)CC(=O)C=C(Nc2ccc(OCC(F)(F)C(F)F)cc2)C1,-65.7
7,CC(NC(=O)CSc1nc2ccc(N)cc2s1)c1ccccc1 (stereo not drawn),32
8,O=[N+]([O-])c1cc(S(=O)(=O)NCCc2ccccn2)ccc1Cl,-21.8
9,CCOc1ccc(NC(=O)NCCN2CCN(c3cccc(C)c3C)CC2)cc1,-24.3
10,CN(C)S(=O)(=O)c1ccc(S(=O)(=O)N2CCN(CCC#N)CC2)cc1,-1.43
11,Br.COc1cccc(C(=O)Cn2c(=N)n(C)c3ccccc32)c1,-27.2
12,CC1CC(C)CN(CC(O)COCCOc2ccc(Br)cc2)C1.Cl (stereo not drawn),-71.6
13,COc1cc(CC(=O)OCC(=O)Nc2cc([N+](=O)[O-])ccc2Cl)cc(OC)c1OC,-50
14,CCN1C(Nc2ccccc2)=NC[C@@H]1CC(C)C,3.75
15,CCCCCCN1C=CC=C/C1=C/C=C(C#N)C#N,-76.5
16,C=CCN1C(=O)c2ccc(C(=O)N3CCN(S(=O)(=O)c4cccc(Cl)c4)CC3)cc2C1=O,-14.8
17,Cc1ccc(S(=O)(=O)N2CCC(CN3C(=O)c4cccc5cccc(c45)C3=O)CC2)cc1,11.3
18,CCNC(=O)/C(=C\c1ccc2c(c1)OCO2)NC(=O)c1ccc(Br)cc1,-69.7
19,CCN(CC)c1ccc(N=Cc2ccc(N(CC)CC)cc2O)cc1,0.156
20,O=C(Nc1cccc(Cl)c1)OCCOc1ccccc1,23
21,Cc1ccc(NC(=O)COc2ccc(CCO)cc2-n2nc3ccccc3n2)cc1C,6.89

row,SMILES,"hERG current change (%, negative = inhibition) at 10uM [%]"
1,CCOC(=O)CSc1nc2ccccc2c(=O)n1CC1CCCC1,-67.3
2,O=C(Nc1ccccc1)N1CCN(Cc2ccc3c(c2)OCO3)CC1,-26.1
3,CCC(C)NC(=O)CNC(=S)N(CCCN1CCOCC1)Cc1cccs1 (stereo not drawn),-14.4
4,CC(C)(C)c1ccc(-c2nnc(SCC(=O)c3ccc4c(c3)OCCO4)o2)cc1,12.3
5,CCCn1c(/N=C/c2ccccc2O)nc2ccccc21,13.6
6,Cc1ccc(C)c(N2CCN(C(=O)c3ccc(CS(=O)Cc4ccc(Cl)cc4)o3)CC2)c1 (stereo not drawn),-26.9
7,COc1ccc(C(=O)NC2CCCCC2)cc1OC1CCN(C(C)C)CC1,-69.7
8,CN(CC(=O)NCc1ccncc1)S(=O)(=O)c1ccc(F)cc1,-0.77
9,CC(C)c1nnc(NC(=O)CCC(=O)NC2CCCCC2)s1,1.73
10,COc1cc(OC)c2ccc(=O)oc2c1C(CCN1CCCC1)c1ccc2c(c1)OCO2 (stereo not drawn),-56.7
11,O=C(Nc1ccccc1)/C(=C/c1ccc([N+](=O)[O-])cc1)NC(=O)c1ccco1,6.42
12,O=C1CN(C(=O)/C=C/c2ccccc2F)c2ccccc2N1,-2.56
13,CC(=O)c1cc(CN2CCN(C3CCCCC3)C(CCO)C2)cs1 (stereo not drawn),-17.2
14,COc1ccc(Cc2nnc(NC(=O)c3ccc(Cl)c([N+](=O)[O-])c3)s2)cc1,15
15,CC(C)n1cc(CN2CCC(Oc3ccc(C(=O)N4CCCC4)cc3)CC2)cn1,-9.96
16,CCOC(=O)c1snc(C(=O)NC2CCCCC2)c1N,-6.13
17,NC(=O)C1CCN(/C=C2\C(=O)NC(=O)N(Cc3ccco3)C2=O)CC1,6.74
18,COCC(=O)N(C)c1nnc(-c2ccc([N+](=O)[O-])cc2)s1,6.65
19,O=C(O)CCCCCn1c(SCC(=O)c2ccc(O)c(O)c2)nc2ccsc2c1=O,32.2
20,O=C(N/N=C/c1cc([N+](=O)[O-])ccc1O)C1C2CCCCC21 (stereo not drawn),3.28
21,CCCC(=O)Nc1nnc(SCC(=O)N2C(C)CCCC2C)s1 (stereo not drawn),-50.1
